Assay results taken from PubChem BioAssay (Tox21).
Where “and” joins values, the source holds several entries; their conditions need not be identical. Identical values can stand only once. Inconclusive results are not listed. Calls of active or inactive are those of the source. Calls come from the whole dose curve; as a rule, active = well fitted activation curve with a large enough effect in the repeat runs; inconclusive = weak or mixed curves; inactive = flat fitted curve, though single readings scatter.

assay: A CellTox Green Cytotoxicity Assay to monitor cytotoxicity in HepG2 cells - 16 hour (AID 1224876); conditions: CellTox Green fluorescence; series mostly up to 76.8 µM; cytotoxicity increase: at the top concentration; note: nearly all actives have a fitted effect of over 45% in size
Description: National Center for Advancing Translational Sciences [NCATS]
NIH Chemical Genomics Center [NCGC]
U.S. Environmental Protection Agency [EPA]
National Institutes of Environmental Health Sciences [NIEHS]
National Toxicology Program [NTP]
Cell-based models are critical for drug discovery. Determining the natural cytotoxic effects resulting from test compounds is an essential research activity. A CellTox Green Cytotoxicity Assay to monitor cytotoxicity in real time of continues cell culture during 40 hours of the compound treatment was used to screen Tox21 10K library compounds in HepG2 cells. CellTox Green Cytotoxicity Assay is a nonlytic, homogeneous, biofluorescent method to measure cytotoxicity in cell culture after experimental manipulation. The assay system uses a proprietary asymmetric cyanine dye that is excluded from viable cells but preferentially stains the dead cell's DNA. […] Viable cells produce no appreciable increases in fluorescence. Therefore, the fluorescence signal produced by the binding interaction with dead cell DNA is proportional to cytotoxicity.
The mixture of HepG2 cell suspension and reagents were dispensed at 600cells/6 ul/well in 1536-well tissue culture treated black solid bottom plates using a Multidrop dispenser. After the assay plates were incubated at a 37 C/5% CO2 incubator for 5 hours, 23 nL of compounds dissolved in DMSO, positive and negative controls was transferred to the assay plate by a pintool work station. The plates were incubated at 37 C for 40 hours. The fluorescence intensity were measured at 0h, 8h, 16h, 24h, 32h and 40h time points using ViewLux plate reader during compound treatment.
% is set by controls: 0 for no effect and ±100 for the full control effect; potency is the fitted concentration of half-maximal effect.

For `Cc1ccco1`, which “cytotoxicity increase” value is on record?
The value was 7.93% (inactive).

For `CCCCCCCC/C=C\CCCCCCCCCCCC(=O)O`, which “cytotoxicity increase” value is on record?
The value was -3.17% (inactive).

For `CCn1cc(C(=O)O)c(=O)c2cc(F)c(N3CCNCC3)cc21`, which “cytotoxicity increase” value is on record?
The value was -15.2% [at 35.3 µM] (inactive).

With `CCC1NC(=O)c2cc(S(N)(=O)=O)c(Cl)cc2N1` (stereo not given) as the compound, how does the “cytotoxicity increase” value read?
The value was -4.03% [at 35.3 µM] (inactive).

Which “cytotoxicity increase” value does the source give for `CCOC(C)=O` here?
Its value is -14.5% (inactive).

Which “cytotoxicity increase” value does the source give for `CN1CC(=O)N2[C@H](c3ccc4c(c3)OCO4)c3[nH]c4ccccc4c3C[C@@H]2C1=O` here?
Its value is -6.24% [at 35.3 µM] (inactive).

Which “cytotoxicity increase” value does the source give for `Cc1cc(O)ccc1O` here?
The value was -3.29% (inactive).

For `NC1[C@H]2CN(c3nc4c(cc3F)c(=O)c(C(=O)O)cn4-c3ccc(F)cc3F)C[C@@H]12` (stereo not given in full), which “cytotoxicity increase” value is on record?
The value was -26.7% [at 35.3 µM] (inactive).

With `CC(C)(C)C(=O)C(=O)O` as the compound, how does the “cytotoxicity increase” value read?
The value was 15.2% (inactive).

With `CC1(C)[C@@H](OC(=O)CCC(=O)O)CC[C@]2(C)[C@H]3C(=O)C=C4[C@@H]5C[C@@](C)(C(=O)O)CC[C@]5(C)CC[C@@]4(C)[C@]3(C)CC[C@@H]12` as the compound, how does the “cytotoxicity increase” value read?
Its value is -0.948% [at 35.3 µM] (inactive).

With `O=C=Nc1ccc(Cl)c(Cl)c1` as the compound, how does the “cytotoxicity increase” value read?
The value was -6.16% (inactive).

With `O=C1c2ccccc2C(=O)C1(O)O` as the compound, how does the “cytotoxicity increase” value read?
Its value is 2.69% (inactive).

With `CCCCC(CC)CN` (stereo not given) as the compound, how does the “cytotoxicity increase” value read?
Its value is 12.3% (inactive).

For `O=[N+]([O-])c1cc(C2CCCCC2)c(O)c([N+](=O)[O-])c1`, which “cytotoxicity increase” value is on record?
The value was 19% (inactive).

For `CC1(C)S[C@@H]2[C@H](NC(=O)C(c3ccccc3)S(=O)(=O)O)C(=O)N2[C@H]1C(=O)O` (stereo not given in full), which “cytotoxicity increase” value is on record?
Its value is -10.4% [at 35.3 µM] (inactive).

Which “cytotoxicity increase” value does the source give for `CC(=O)OCC[N+](C)(C)C` here?
Its value is 21.9% [at 35.3 µM] (inactive).

For `NCCNCCO`, which “cytotoxicity increase” value is on record?
Its value is 10.1% (inactive).

For `C=C(C)C(=O)OCCOCCOC(=O)C(=C)C`, which “cytotoxicity increase” value is on record?
The value was 0.731% (inactive).

For `O=Cc1c2ccccc2c(Cl)c2ccccc12`, which “cytotoxicity increase” value is on record?
Its value is 3.75% [at 35.3 µM] (inactive).

Which Potency does the source give for `C[C@]12CC[C@@H]3c4ccc(O)cc4CC[C@H]3[C@@H]1CC[C@@H]2OC(=O)CCC1CCCC1` here?
The Potency was 49 µM (active) and 19 µM (active).

Which “cytotoxicity increase” value does the source give for `C=C/C(C)=C/C/C=C(\C)CCC=C(C)C` here?
The value was -0.583% (inactive).

With `CCCCCCCCOc1ccc(C(=O)O)cc1` as the compound, how does the “cytotoxicity increase” value read?
Its value is -5.6% (inactive).

With `Cc1cc(O)c(C)c(C)c1O` as the compound, how does the “cytotoxicity increase” value read?
Its value is -3.03% [at 35.3 µM] (inactive).

For `O=[N+]([O-])c1ccc(Nc2ccc(Nc3ccccc3)c(S(=O)(=O)O)c2)c([N+](=O)[O-])c1`, which “cytotoxicity increase” value is on record?
Its value is -4.5% (inactive).

For `OCCN1CCN(CCCN2c3ccccc3Sc3ccc(Cl)cc32)CC1`, which Potency is on record?
Its Potency is 21.3 µM (active).

For `CCCCCCCCCI`, which “cytotoxicity increase” value is on record?
The value was -8.6% (inactive).

With `CCCCCC[C@@H](O)C/C=C\CCCCCCCC(=O)OCC(O)CO` (stereo not given in full) as the compound, how does the “cytotoxicity increase” value read?
Its value is 0.542% (inactive).

Which Potency does the source give for `COc1cc(C(=O)NC2CCN(C)CC2)ccc1Nc1ncc2c(n1)N(C1CCCC1)CC(F)(F)C(=O)N2C` here?
The Potency was 44.9 µM (active).

For `C[C@@H]1CN(CCCn2c3ccccc3c3ccccc32)C[C@H](C)N1`, which Potency is on record?
Its Potency is 26.8 µM (active).

For `Cc1ccc(CO)cc1`, which “cytotoxicity increase” value is on record?
Its value is 1.29% (inactive).

With `CCOC(=O)OC(C)OC(=O)[C@@H]1N2C(=O)[C@@H](NC(=O)[C@H](N)c3ccccc3)[C@H]2SC1(C)C` (stereo not given in full) as the compound, how does the “cytotoxicity increase” value read?
Its value is 3.21% [at 35.3 µM] (inactive).

With `C[C@H]1C[C@H](O)c2ccsc2S1(=O)=O` as the compound, how does the “cytotoxicity increase” value read?
The value was -0.123% [at 35.3 µM] (inactive).

For `COc1cc(N)c(Cl)cc1C(=O)NC1CCN(CCCOc2ccc(F)cc2)CC1OC` (stereo not given), which “cytotoxicity increase” value is on record?
Its value is 0.289% [at 35.3 µM] (inactive).

With `CCCCCC#CC(=O)OC` as the compound, how does the “cytotoxicity increase” value read?
The value was -4.55% (inactive).

With `COC(=O)CCS` as the compound, how does the “cytotoxicity increase” value read?
The value was -0.729% (inactive).

Which “cytotoxicity increase” value does the source give for `CC(=O)N/N=C/c1ccc([N+](=O)[O-])o1` here?
The value was -3% [at 35.3 µM] (inactive).

Which “cytotoxicity increase” value does the source give for `CCOC(=O)c1ccc(OCCN2C[C@H](O)[C@@H](O)[C@H](O)[C@H]2CO)cc1` here?
Its value is 1.75% [at 35.3 µM] (inactive).

With `CCC1(CO)COCOC1` as the compound, how does the “cytotoxicity increase” value read?
The value was -14.1% (inactive).

For `CCCCCCCC/C=C\CCCCCCCCO`, which “cytotoxicity increase” value is on record?
Its value is 3.07% (inactive).

For `Cc1ccc2c(Br)cc(Br)c(O)c2n1`, which “cytotoxicity increase” value is on record?
The value was -6.51% [at 35.3 µM] (inactive).
